The values below come from PubChem BioAssay (NCATS).

Records with an inconclusive call do not appear. A number with no mark means an inactive call. Calls of active or inactive are those of the source. The call rests on the fitted dose curve; in most records, active means well fitted cell-killing curve with a large enough effect; inconclusive means small, poorly fitted or top-dose-only effect, or effect the other way; inactive means no such curve, though single readings can be large or run the other way.
Potency means the concentration at half of the fitted maximal effect.

The test can be described thus: Quantitative High-Throughput drug screen in 47 multiple myeloma cell lines against the NCATS MIPE library collection: OPM1_PLB cell viability assay (AID 1918989). Further: nearly all actives have a fitted effect of over 40% in size. The following applies: CellTiter-Glo, 48 h; series mostly up to 45.8 µM; viability (% of control): at the top concentration. The text has this:
PI: Beverly A. Mock Ph.D.
Laboratory of Cancer Biology and Genetics,
Center for Cancer Research, National Cancer Institute,
National Institute of Health, Bethesda, Maryland
Drug resistance and disease progression are common in multiple myeloma (MM) patients, underscoring the need for new therapeutic combinations. […] We hypothesized that effective combinations would reduce MYC expression and enhance p16 activity. […] These preclinical data identify potentially useful drug combinations for evaluation in drug-resistant MM and reveal potential mechanisms of combined drug sensitivity.
Described herein is the primary MIPE qHTS used to cherrypick compounds. Validated compounds were then further tested for potential synergistic activiy.
[1] Peat TJ, Gaikwad SM, Dubois W, Gyabaah-Kessie N, Zhang S, Gorjifard S, Phyo Z, Andres M, Hughitt VK, Simpson RM, Miller MA, Girvin AT, Taylor A, Williams D, D'Antonio N, Zhang Y, Rajagopalan A, Flietner E, Wilson K, Zhang X, Shinn P, Klumpp-Thomas C, McKnight C, Itkin Z, Chen L, Kazandijian D, Zhang J, Michalowski AM, Simmons JK, Keats J, Thomas CJ, Mock BA. Drug combinations identified by high-throughput screening promote cell cycle transition and upregulate Smad pathways in myeloma. Cancer Lett. 2023 Aug 1;568:216284. doi: 10.1016/j.canlet.2023.216284. Epub 2023 Jun 24. PMID: 37356470; PMCID: PMC10408729.
SEQUENCE No. (e.g., 1, 2, 3, etc.); […] (e.g., Cells, Incubation, Reagent, etc.); VALUE and DESCRIPTION.
1; Cells; 5 uL; white, solid bottom 1536-well Greiner assay plate.
2; Compounds; 23 nL; Kalypsis pin tool (Wako USA) equipped with a 1536-well pin head to transfer to the assay plates.
3; Incubation; 48 hours; 37C incubation.
4; Reagent;5uL; CellTiter Glo (Promega).
5; Detector; 425V; Luminescence; Viewlux PerkinElmer.
NOTES (numbers refer to Sequence numbers above)
1. The cell-based screening methods employed in this study were like those previously published. Briefly, the corresponding myeloma cell lines were screened in 1,536-well plates with 500 cells, 5-uL per well for inhibition of cell viability (assessed by measuring ATP levels with CellTiterGlo).
2. NCATS MIPE 4.0 library of approved and investigational drugs were added using the Kalypsis pin tool. Wells treated with DMSO only for 100% viability and media only for 0% viability were used as controls.
3. The assay plates were covered and incubated for 48 hours in a 37C, 5% CO2 incubator with controlled humidity.
4. After 48 hours, CellTilter-GloTM luminescent substrate mix (Promega) reagent was added to the assay plate and plates we incubated for 5 min at room temperature.
5. Signal was measured as median relative luminescence units on a ViewLux (PerkinElmer) multiplate reader.
[1] Heske CM, Davis MI, Baumgart JT, Wilson K, Gormally MV, Chen L, Zhang X, Ceribelli M, Duveau DY, Guha R, Ferrer M, Arnaldez FI, Ji J, Tran HL, Zhang Y, Mendoza A, Helman LJ, Thomas CJ. Matrix Screen Identifies Synergistic Combination of PARP Inhibitors and Nicotinamide Phosphoribosyltransferase (NAMPT) Inhibitors in Ewing Sarcoma. Clin Cancer Res. 2017 Dec 1;23(23):7301-7311. doi: 10.1158/1078-0432.CCR-17-1121. Epub 2017 Sep 12. PMID: 28899971; PMCID: PMC6636827.
In general terms: In ATP-based viability assays light output follows the ATP content of the culture.
Turning to `CN(C)Cc1c(C(=O)NCCOc2ccc(C(=O)NO)cc2)oc2ccccc12`, the Potency is 0.469 µM (active). The same measure, in the same setting: with `Cc1cc(Nc2nc(N[C@@H](C)c3ccc(F)cc3)c(C#N)cc2F)n[nH]1` the figure was 1.32 µM (active); with `COC(=O)Nc1nc2ccc(C(=O)c3ccc(F)cc3)cc2[nH]1`, 0.59 µM (active); with `C[C@@H]1COC(Nc2ccc3ncnc(Nc4ccc(OCc5nccs5)c(Cl)c4)c3c2)=N1`, 16.6 µM (active). As for `Cc1c(CN2CCN(S(C)(=O)=O)CC2)sc2c(N3CCOCC3)nc(-c3cnc(N)nc3)nc12`, the Potency is 0.0662 µM (active).

Take `CN1c2cc(O)c(N=NC(N)=O)cc2CC1S(=O)(=O)O` (stereo not given): the “viability (% of control)” value was 125%. `C=C1C(=CC=C2CCCC3(C)[C@@H]([C@H](C)C=CC=CC(O)(CC)CC)CC[C@@H]23)C[C@@H](O)C[C@@H]1O` (stereo not given in full): the Potency is 18.7 µM (active).

Take `COc1cc(OC2CCN(C)CC2)ccc1Nc1ncc2c(n1)n(C1CCCC1)c(=O)n2C`: the Potency was 7.43 µM (active). The same measure, in the same setting: with `CN(C)CC=CC(=O)Nc1cc2c(Nc3ccc(F)c(Cl)c3)ncnc2cc1O[C@H]1CCOC1` the figure was 3.72 µM (active).

For `Nc1cc(C(F)(F)F)c(-c2cc(N3CCOCC3)nc(N3CCOCC3)n2)cn1`, the Potency was 1.05 µM (active).

As for `Cc1cn2c(-c3cn[nH]c3)cnc2c(Nc2ccc(C(=O)N3CCNCC3)cc2F)n1`, the Potency was 18.7 µM (active).

In the case of `Cc1cn2cc(C(=O)N(C)CCO)cc(N[C@@H]3CCOc4cccc(C)c43)c2n1`, the “viability (% of control)” value was 129%. As for `O=C(O)Cn1nnc(-c2cc(N3CCC(Oc4cc(F)ccc4Br)CC3)no2)n1`, the “viability (% of control)” value is 147%. As for `Cc1ccc2nc(NC(=O)CSc3nc4c(c(=O)n3-c3ccccc3)SCC4)sc2c1`, the Potency is 16.6 µM (active). The same measure, in the same setting: with `CC1(C)OC2=C(C(=O)c3ccccc3C2=O)[C@H](NCc2ccccc2)[C@H]1O` the figure was 2.35 µM (active). As to `CCCNC(=O)Nc1ccc(Oc2ncnc3cc(OC)c(OC)cc23)cc1Cl`, the “viability (% of control)” value is 130%. With `Cc1ccc(S(=O)(=O)Nc2cc(Cl)ccc2C(=O)Nc2nc(-c3ccccc3)cs2)cc1`, the Potency was 4.69 µM (active). On to `CC(C)(O)CCc1ccc(OCc2cc(-c3cccc(OC(F)F)c3)c3ncccc3c2)cc1`, for which the “viability (% of control)” value is 120%. With `C[C@@H]1CN(CC(=O)Nc2ccc3c(c2)Cc2cccc(-c4cc(=O)cc(N5CCOCC5)o4)c2S3)C[C@H](C)O1`, the Potency was 16.6 µM (active). Take `CC(C)c1cc(C(=O)N2Cc3ccc(CN4CCN(C)CC4)cc3C2)c(O)cc1O`: the Potency was 0.118 µM (active). For the molecule `COc1ccc(-n2nc(C(N)=O)c3c2C(=O)N(c2ccc(N4CCCCC4=O)cc2)CC3)cc1`, the “viability (% of control)” value was 141%. On to `Cc1ccc(NC(=O)C2(c3ccc4c(c3)OC(F)(F)O4)CC2)nc1-c1cccc(C(=O)O)c1`, for which the Potency is 0.148 µM (active).

As to `Cn1c2cc(S(C)=O)sc2c2cnn(Cc3cccc(N)c3)c(=O)c21` (stereo not given), the “viability (% of control)” value is 108%. For the molecule `OCc1ccc(-c2ccc(-c3ccc(CO)s3)o2)s1`, the Potency was 6.62 µM (active).

Take `COCCn1c2c([n+](Cc3cnccn3)c1C)C(=O)c1ccccc1C2=O`: the Potency was 0.0296 µM (active). With `CC(C)(C)c1cc(C(C)(C)C)c(NC(=O)c2c[nH]c3ccccc3c2=O)cc1O`, the “viability (% of control)” value is 139%. For `COc1cc(C)c(Sc2cnc(NC(=O)c3ccc(CNC(C)C(C)C)cc3)s2)cc1C(=O)N1CCN(C(C)=O)CC1` (stereo not given), the Potency was 18.7 µM (active). On to `COc1cc2c(NC3CCN(C(C)C)CC3)nc(C3CCCCC3)nc2cc1OCCCN1CCCC1`, for which the Potency was 3.32 µM (active). On to `CC=C1NC(=O)[C@H]2CSSCCC=C[C@H](CC(=O)N[C@H](C(C)C)C(=O)N2)OC(=O)[C@H](C(C)C)NC1=O`, for which the Potency was 0.0132 µM (active). For the molecule `CCN1CCN(CC(=O)Nc2ccc(-c3cccc4c(=O)cc(N5CCOCC5)oc34)c3sc4ccccc4c23)CC1`, the Potency is 0.264 µM (active). On the same count and under the same terms, next, `Cc1cc(Nc2cc(N3CCN(C)CC3)nc(C=Cc3ccccc3)n2)n[nH]1`: 3.82 µM (active). On to `CCNC(=O)Nc1ccc2ncc(Nc3ccc(C)cc3)nc2n1`, for which the Potency is 7.43 µM (active). As for `Cc1ccc(-c2ncn(-c3ccc(Nc4nccc(-c5cccc(N6CCOCC6)c5)n4)cc3)n2)cn1`, the Potency is 0.0833 µM (active). `CC(C)CC(=O)Nc1n[nH]c2c1CN(C(=O)C1CCN(C)CC1)C2(C)C`: the Potency is 2.09 µM (active).

For the molecule `Clc1cccc(-n2nnnc2NCc2ccccc2Oc2ccccn2)c1Cl`, the “viability (% of control)” value is 123%. As to `CNC(=O)c1ccccc1Nc1nc(Nc2ccc(N3CCOCC3)cc2OC)ncc1Cl`, the Potency was 5.26 µM (active). Still for that read-out and setting: with `Cc1cnc(Nc2ccc(F)cc2Cl)nc1-c1c[nH]c(C(=O)N[C@H](CO)c2cccc(Cl)c2)c1` the figure was 20.9 µM (active); with `COc1cc(C(C)C)c2c(c1)S(=O)(=O)N(COc1cc(=O)n3cccc(OCCN4CCCCC4)c3n1)C2=O`, 23.5 µM (active); with `CC(C)(C)NC(=O)[C@H]1CN(Cc2cccnc2)CCN1C[C@@H](O)C[C@@H](Cc1ccccc1)C(=O)N[C@H]1c2ccccc2C[C@H]1O`, 11.8 µM (active). The same measure, in the same setting: next, `CCC1=C[C@@H]2CN(C1)Cc1c([nH]c3ccccc13)[C@@](C(=O)OC)(c1cc3c(cc1OC)N(C)[C@@H]1[C@@](O)(C(=O)OC)[C@H](OC(C)=O)[C@]4(CC)C=CCN5CC[C@]31[C@@H]54)C2`: 0.0264 µM (active).
